# Source: PubChem BioAssay (The Scripps Research Institute Molecular Screening Center)
# Wee1 degr inh = inhibitors of human Wee1 degradation. P30291. HeLa Luc-Wee1K328M stability, luciferase luminescence; 100% = proteasome inhibitor MG132 effect. 1.2% of 220,000 active. reporter increase, % at 5 µM;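 active means activation above the mean of all tested compounds plus 3 SD, set per screening run, cut at about 8.8% in these data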;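 further: cells exposed to compound for 20 h before luminescence read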
# hcDAF12 agonist = H. contortus DAF-12 activation, primary screen; HEK293 hcDAF-12 lit1-tk-luc reporter, luminescence; 0% DMSO, 100% Δ7-dafachronic acid; 1.4% of 370,000 active; activation, % at 6.8 µM;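 active means activation above the mean of all tested compounds plus 3 SD, cut at about 5.5% in these data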
# ssDAF12 agonist = activates DAF-12 receptor from parasite S. stercoralis; HEK293 ssDAF-12/GRIP1 lit1-tk-luc reporter, luminescence; % of 3 µM dafachronic acid response; activation, % at 6.8 µM; 1% of 370,000 active;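 active means activation above the mean over all tested compounds plus 3 SD, cut at about 0.9% in these data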
# hgDAF12 agonist = activates the H. glycines DAF-12 receptor ligand-binding domain; HEK293 GAL4-hgDAF12 UAS-luciferase reporter, agonist luminescence; normalized to butyrate control; activation, % at 6.8 µM; 1.8% of 370,000 active; AID 687014;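 active means activation above a cutoff set at the mean of all screened compounds plus 3 SD, cut at about 10% in these data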
# DAX1 inh-1 = inhibits human nuclear receptor DAX1; AID 504766; inhibition, % at 6.75 µM; HEK293 Gal4-DAX1 luciferase reporter, luminescence; P51843; 0.99% of 340,000 active;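 active means inhibition above the mean over all tested compounds plus 3 SD, cut at about 4.2% in these data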;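 further: inhibition shows as a rise in luminescence from relieved DAX1 repression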
# Target sequence (P51843 207-470 limits assumed): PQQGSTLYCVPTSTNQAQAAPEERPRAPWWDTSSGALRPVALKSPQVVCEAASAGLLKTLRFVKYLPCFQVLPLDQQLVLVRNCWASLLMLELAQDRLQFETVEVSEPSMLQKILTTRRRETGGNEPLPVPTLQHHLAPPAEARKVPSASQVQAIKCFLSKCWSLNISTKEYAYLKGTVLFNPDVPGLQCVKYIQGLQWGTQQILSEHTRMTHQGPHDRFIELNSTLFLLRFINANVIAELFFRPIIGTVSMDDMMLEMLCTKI
# DAX1 inh-2 = blocks DAX1 repression of SF-1 activated StAR promoter. HEK293T StAR-luciferase reporter, SF-1/DAX-1 repression relief. inhibition, % at 6.8 µM. 1.1% of 370,000 active;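 active means inhibition above the mean over all tested compounds plus 3 SD, cut at about 3.6% in these data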;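 further: higher inhibition means more luminescence from relief of DAX-1 repression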
# Numbers stand for hits; n = inactive; x = no result shown. Shown are actives, neighbours in structure and some others; about 4.6% of the full set was active somewhere.
SMILES,Wee1 degr inh,hcDAF12 agonist,ssDAF12 agonist,hgDAF12 agonist,DAX1 inh-1,DAX1 inh-2
CN(C)[C@@H]1CCN(c2cccc3c2S(=O)(=O)N2CC[C@H](C2)O3)C1,x,n,n,n,x,n
Cc1ccc(C(=O)OCC(=O)c2c[nH]c3ccccc23)cc1,n,6.5,1.9,n,n,n
O=C(Nc1cccc2c1[nH]c(=O)c1ccccc12)C(F)(F)F,x,n,n,n,n,4.0
Cc1cccc(OCC(=O)N2CCC(c3ccccc3)C2)c1 (centres undefined),n,n,n,10,n,n
COc1ccc2c(c1)OC[C@H]1[C@H]2N2C(=O)c3cc(Br)ccc3NC(=O)[C@@]2(C)[C@H]1c1ccccc1,x,x,x,x,n,x
O=C(NNC(=O)c1cc(S(=O)(=O)N2CCOCC2)c(Cl)cc1Cl)c1ccccc1F,x,n,n,n,n,n
Cc1occc1C(=O)Nc1ccc(S(N)(=O)=O)cc1,n,n,n,n,5.6,n
OC(c1ccccc1)C1(c2ccccc2)CCN(Cc2ccccc2)CC1 (centres undefined),x,n,n,n,x,n
O=C(COC(=O)c1ccc(O)cc1O)NC1CCCCCC1,x,n,n,n,n,n
CC(C)NC(=O)C1C(c2ccccc2)=Nc2ccccc2N1C(=O)c1ccc(C(F)(F)F)cc1 (centres undefined),x,n,2.3,n,x,n
COc1ccccc1-c1noc2c1C(=O)N(Cc1cn(-c3ccccc3)nn1)CC2,x,n,n,n,x,n
CC1=C2NC(N)=[N+](CC3CC3)C(Cc3ccccc3)[C@@H]2n2c(=O)n(-c3ccccc3)c(=O)n2C1 (some centres undefined),x,n,n,n,x,n
COc1cccc(C(=O)NN=C2CCCC2)c1,x,n,n,11,n,4.5
COc1ccc(-c2cnc3cccnn23)cn1,x,n,n,n,x,n
COc1ccc(C2c3ccc4ccccc4c3Oc3ncn(CCCO)c(=N)c32)cc1OC (centres undefined),n,n,n,n,4.8,n
C/C(=N\NC(=O)c1ccccc1O)c1ccc(Br)s1,n,n,n,10.9,n,n
CCN(Cc1nc2ccccc2n1C)c1ccccc1,x,n,2.1,n,n,n
COc1ccccc1NC(=O)COc1ccc(Br)cc1CNCCCN1CCOCC1,n,n,n,n,n,n
CCCCCCc1ccc(-c2ncc(N)cn2)cc1,n,n,n,11,n,n
O=C(Nc1cccc([N+](=O)[O-])c1)c1cc2ccccc2cc1O,10,n,n,n,n,n
COCCNc1nc(Oc2cccc3ccccc23)c2sccc2n1,x,n,n,n,x,n
Cc1cn(CCC(=O)Nc2ccccc2N2CCOCC2)c2ccccc12,n,6.0,n,n,6.8,n
Cc1nn(-c2ccccc2)c(Cl)c1/C=C1\SC(=S)N(C)C1=O,14.9,n,n,n,n,n
O=C1/C(=C/c2ccc(O)cc2)CCc2ccc([N+](=O)[O-])cc21,n,n,n,n,n,n
CCCCn1cnc2sc(-c3ccccc3)cc2c1=O,n,n,n,10,n,n
SMILES,Wee1 degr inh,hcDAF12 agonist,ssDAF12 agonist,hgDAF12 agonist,DAX1 inh-1,DAX1 inh-2
CCCCn1nc2cc(C(=O)NCCc3cccs3)ccc2c1OCC,n,n,n,n,n,n
COc1ccc2c(c1)c(=O)oc1cc(O)ccc12,n,n,n,n,4.7,n
CCOc1ccc(N2C(=O)C(Cl)=C(Nc3ccccc3O)C2=O)cc1,n,5.6,n,n,n,n
CC(=O)c1cc2c(cc1NC(=O)CSc1nc3ccccc3[nH]1)OCO2,9.8,x,x,x,x,x
CCOc1ccc(NC(=O)c2[nH]c(C)c(C(C)=O)c2C)cc1,x,n,n,n,n,n
NS(=O)(=O)c1ccc(NC(=O)c2cccc3cc4ccccc4nc23)cc1,x,n,0.9,n,n,n
CC1=NN(C(N)=S)C(=O)C1N=Nc1ccc(O)cc1 (centres undefined),n,n,n,n,n,n
Cc1nc2ccccc2c(=O)n1N,n,n,n,n,n,n
CCOC(=O)[C@]12CCCCC/C=C\1N(CCc1ccc(Cl)cc1)C(=O)[C@H]2CC(=O)N1CCOCC1,x,n,n,n,x,n
Cc1ccc(NS(=O)(=O)c2ccc(C(=O)Nc3nncs3)cc2)cc1,x,n,n,n,n,n
CCOc1ccccc1-c1n[nH]c(=S)o1,n,6.4,1.0,n,n,n
CC(=O)OCc1ccc(C2=CC(=O)CC(C)(C)C2=O)cc1,x,n,n,n,n,n
COc1cc(OC)cc(C(=O)N[C@H](C(=O)OCC(=O)Nc2ccc3c(c2)OCO3)C(C)C)c1,x,n,n,n,n,n
COC(=O)C1(Cc2ccc(O)cc2)OC(=O)C(O)=C1c1ccc(O)cc1 (centres undefined),x,n,n,n,7.4,n
CCCCCc1nnc(NC(=O)C2COc3ccccc3O2)s1 (centres undefined),n,5.6,n,n,n,n
Cc1ccc(C(=O)/C=C/N(C)C)cn1,n,n,n,n,6.8,n
O=C(NCCc1ccccc1)c1noc2c1CCc1ccccc1-2,n,n,n,n,n,n
CC1CC(=O)c2cnc(Nc3ccccc3)nc2C1 (centres undefined),n,n,n,n,n,4.0
Cc1cccc(C(=O)Nc2nc3ncccn3c2-c2ccc(F)cc2)c1,x,n,n,n,x,n
CN(C)c1ccc(S(=O)(=O)NCC(=O)N2CCN(S(=O)(=O)c3cccc(F)c3)CC2)cc1[N+](=O)[O-],x,n,n,n,n,n
Cc1ccc(C(=O)NCC(=O)NC2CCC(C)CC2)s1 (centres undefined),x,n,n,n,n,n
CCCC(C)(C)C(=O)N1CCC1(C)C(=O)NS(=O)(=O)c1cccc(Cl)c1 (centres undefined),x,n,n,n,x,n
CCCCCC[C@H](CN(CCCC)S(C)(=O)=O)c1ccccc1,x,n,n,n,x,n
NC(=O)CSc1nnc(Cn2c(=O)sc3ccccc32)n1CCc1ccccc1,n,n,n,n,4.5,n
COc1ccccc1CNC(=O)C1CC2Cn3c(nc4cc(Cl)c(Cl)cc43)C2N1C (centres undefined),x,n,n,n,n,n
SMILES,Wee1 degr inh,hcDAF12 agonist,ssDAF12 agonist,hgDAF12 agonist,DAX1 inh-1,DAX1 inh-2
O=C(CSc1ncccn1)c1ccccc1Br,n,n,n,n,4.3,n
CC(=O)NCCNC(=O)c1ccc(CSc2ccc(Cl)cc2)cc1,n,n,0.9,n,n,n
COC(=O)[C@@H](CC(C)C)CP(=O)(OC)[C@@H](C)NC(=O)OCc1ccccc1 (some centres undefined),x,n,n,n,x,n
CCOc1ccc2nc(C(C)O)[nH]c2c1 (centres undefined),n,n,n,n,n,n
Cc1cccc(C2CC(c3ccccc3)Nc3ncnn32)c1 (centres undefined),x,n,n,n,5.6,n
CCC(=O)Nc1ccc(CCC(=O)N2CCCC2)cc1,x,n,n,n,5.5,n
COc1cc(/C=N/NC(N)=S)ccc1OCc1ccc(C)cc1,n,n,n,10.6,n,n
O=C(Nc1ccc(N2CCOCC2)c(Cl)c1)c1ccco1,n,n,n,12,n,3.7
COc1ccc(-c2coc3cc(OC(C)=O)ccc3c2=S)cc1,x,n,n,11.1,4.5,n
Cn1ncc2c(Nc3ccc(Cl)c(Cl)c3)ncnc21,x,n,n,n,n,n
Cc1ccc(C2CC(c3ccccc3OC(F)F)Nc3ncnn32)cc1 (centres undefined),n,n,n,n,5.3,n
O=C(c1cc(-c2ccc(Cl)c(Cl)c2)on1)N1CCCCCC1,x,n,n,n,n,n
